Screens: PubChem BioAssay, several laboratories
The list is not random: actives were taken first. Their share in the collection is about 6.2%.
Mot1-301 SUMO = yeast Mot1-301 growth rescue at high temperature, primary screen, SUMOylation pathway inhibitor project, S. cerevisiae, ATP luminescence, 38.5C. growth rescue, % at 18.8 µM. 320,000 tested, 1% active. S. cerevisiae Mot1-301 growth rescue; percent above DMSO median, 100 means doubled. AID 2716, 2010;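 active = every valid replicate shows activation above 250% relative to neutral control wells; inactive = the rest, any valid replicate at or below 250%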;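 also: OY570 slx delta 5 strain wells were the positive control but not used for scaling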
NTR1 agonist = agonists of human NTR1, primary screen, imaging, U2OS cells, beta-arrestin-GFP, high content. Neurotensin receptor type 1 (Homo sapiens), P30989. NTR1-U2OS beta-arrestin-GFP spot imaging, agonist mode. activation, % at 20 µM. 330,000 tested, 0.17% active. AID 493036, 2011;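 active = activation at or above 40% of the spot to cytoplasm intensity ratio, with at least 20 cells analyzed; inconclusive = wells under 20 cells, flagged as cytotoxic or low count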;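 also: 0% = DMSO without peptide and 100% = 100 nM NTR1 peptide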
GRIN3A LBD mod = binders of NR3A ligand-binding domain, primary screen, biophysical, differential scanning fluorimetry, uHTS. NR3A LBD differential scanning fluorimetry, Tm shift; 0% = protein alone, 100% = glycine-bound protein. Tm shift relative to glycine control, % at 25 µM. 340,000 tested, 2.5% active. AID 1259313, 2017. Glutamate receptor ionotropic, NMDA 3A (GRIN3A) ligand-binding domain;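 active = melting temperature shift of at least 10% of the positive control shift, at one fixed dose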
H9c2 protect = cardioprotection against H2O2-induced cell death, primary screen, uHTS, H9c2 cells, ATPLite luminescence. H9c2 cardiomyocytes, H2O2 injury protection, 2 h. protection from H2O2 cell death, % at 20 µM. 360,000 tested, 0.63% active. AID 588492, 2011;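 active = compounds giving at least 50% protection of heart cells from peroxide-induced death in the single-dose screen, raw or plate-pattern-corrected value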;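 also: 0% = DMSO wells with peroxide and 100% = DMSO wells without peroxide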
AHR activator = AHR activators, primary screen, cell-based, luminescence, luciferase reporter, human; 320,000 tested, 2.5% active; AHR-responsive luciferase reporter cells; activation, % at 5 µM; Aryl hydrocarbon receptor (Homo sapiens), P35869; in the data active = activation above about 47%;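 also: 0% = vehicle wells and 100% = reference agonist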
AI-2 QS modul = Vibrio harveyi AI-2 quorum sensing modulators, primary screen, JMH597 strain, luminescence/OD600 ratio; Vibrio harveyi JMH597 AI-2 luminescence/OD600 ratio, 9 h; hits give low values; strain lacks LuxN and CqsS sensors; 0 = neutral-control median; activity change, % at 7.5 µM; 300,000 tested, 0.4% active; AID 2094, 2009; in the data active = activity change below about -75%, passing the limit was not always enough; inconclusive = no clear call, values can overlap the other calls;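 also: luminescence divided by OD600 gain over 9 h not by final OD600 alone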
AHR act cf = AHR activators, confirmation, cell-based, luminescence, luciferase reporter, human; 2,300 tested, 87% active; human cells, AHR-responsive luciferase reporter; shares compounds with AHR activator; activation, % at 9 µM; in the data active = activation above about 49%;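 also: HepG2 hepatoma cells carrying a DRE-driven firefly luciferase reporter; 0% = vehicle wells and 100% = reference agonist wells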
PXR counter = human PXR activators, counter-screen for AHR activator project, cell-based, luciferase luminescence; 2,300 tested, 88% active; shares compounds with AHR activator; activation, % at 11.6 µM; cell-based PXR reporter; AID 434939, 2010; in the data active = activation above about 11%;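 also: human hepatoma DPX-2 cells expressing full-length human PXR; 0% = DMSO and 100% = reference agonist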
Target sequence (O75469 whole entry, looked up): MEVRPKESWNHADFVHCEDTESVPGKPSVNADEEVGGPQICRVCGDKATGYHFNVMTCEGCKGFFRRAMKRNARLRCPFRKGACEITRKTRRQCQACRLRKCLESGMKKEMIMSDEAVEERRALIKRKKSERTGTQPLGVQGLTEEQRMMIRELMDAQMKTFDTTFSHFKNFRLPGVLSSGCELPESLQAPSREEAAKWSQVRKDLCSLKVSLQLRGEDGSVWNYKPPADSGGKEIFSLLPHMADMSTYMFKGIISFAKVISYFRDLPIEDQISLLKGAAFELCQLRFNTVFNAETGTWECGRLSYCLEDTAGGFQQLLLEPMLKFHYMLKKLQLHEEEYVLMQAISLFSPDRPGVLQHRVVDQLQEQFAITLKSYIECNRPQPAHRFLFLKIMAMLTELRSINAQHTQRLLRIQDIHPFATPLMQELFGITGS
* hit, by the source's call; ? = inconclusive; . = not tested or not shown.

SMILES	Mot1-301 SUMO	NTR1 agonist	GRIN3A LBD mod	H9c2 protect	AHR activator	AI-2 QS modul	AHR act cf	PXR counter
Cc1ccc(Nc2nc(N)nc(-c3oc4ccccc4c3C)n2)cc1	-4	21	3	-4	104*	7	-7	85*
O=C(Nc1ccc2c(c1)OCO2)c1ccc(S(=O)(=O)NCC2CCCO2)cc1 (stereo not given)	-8	-1	3	-12	84*	34	14	21*
CN1C(=O)c2cccc(NC(=O)Cc3ccccc3)c2C1=O	-2	2	-1	23	156*	20	51*	14*
CC(=O)c1cccc(NC(=O)c2cc(S(=O)(=O)N3CCCCC3)ccc2N2CCOCC2)c1	.	.	.	-2	.	.	.	.
CN(C)S(=O)(=O)c1ccc(C(=O)OCC(=O)NC(=O)NC2CCCC2)cc1	-1	-2	2	3	2	.	.	.
COc1cc2[nH]c(-c3ccc(C)cc3)cc(=O)c2cc1OC	-5	0	0	-4	134*	14	78*	13*
O=C(O)c1ccccc1NS(=O)(=O)c1ccc(NNC(=S)Nc2ccc(OC(F)F)cc2)c([N+](=O)[O-])c1	.	.	6	0	.	-1	.	.
O=C(CCNC(=O)c1ccc([N+](=O)[O-])cc1)Nc1ccc(F)cc1F	5	0	-1	3	0	27	.	.
CC1CN(C(=O)CSc2nc(N)c(NC(=O)c3ccc(C(F)(F)F)cc3)c(=O)[nH]2)CC(C)O1 (stereo not given)	.	.	.	13	.	.	.	.
Cc1[nH]c2ccc(C(=O)N3CCN(c4ccccn4)CC3)cc2c1C	0	-1	1	6	19	13	.	.
CC(=O)Nc1cccc(NC(=O)c2cccc3cccnc23)c1	0	3	5	3	124*	18	101*	56*
CC(C)c1ccc(NC(=O)C2(C)Cc3c(-c4ccc(N(C)C)cc4)ccnc3O2)cc1 (stereo not given)	.	.	.	-13	.	.	.	.
[O-][n+]1c2ccccc2c2n1CCN1CCOC21c1ccc(Cl)cc1 (stereo not given)	33	1	-1	13	80*	.	118*	65*
COc1ccc(-c2csc(Nc3cccc(C)n3)n2)cc1	-10	8	-2	-11	88*	3	97*	19*
O=C(NCCCn1ccnc1)c1cc(-c2cccs2)on1	-11	0	1	-3	143*	22	458*	46*
Cc1ccc(C(=O)OC(C)C(=O)c2cc(C)c(C)cc2C)o1 (stereo not given)	76	1	2	-8	1	10	.	.
O=C(Cc1ccc([N+](=O)[O-])cc1)N/N=C/c1ccc([N+](=O)[O-])o1	46	2	-2	6	10	1	.	.
COc1ccc(NC(=O)CN(C)CC(=O)Nc2sc3c(c2C#N)CCC3)cc1	.	0	-3	-3	4	.	.	.
Cc1noc(C)c1NC(=O)N(C)C[C@@H]1Oc2ncc(Br)cc2C(=O)N([C@@H](C)CO)C[C@H]1C	.	.	.	8	.	.	.	.
Cc1cc(C)c2sc(NNC(=O)C3COc4ccccc4O3)nc2c1 (stereo not given)	16	1	-1	38	103*	.	69*	25*
COc1ccc(Br)cc1C(=O)Nc1cc(C)cc(C)c1	5	0	3	-5	113*	-11	100*	18*
CCOc1ccccc1NC(=O)c1ccc2nc[nH]c2c1	457	-1	-5	7	-13	24	.	.
COc1ccc(C(=O)NCc2nnc(SCC(=O)N3CCCC3)o2)cc1OC	-5	0	-5	4	-1	25	.	.
COc1ccc(S(=O)(=O)N2CCN(CC(=O)NCCc3cccs3)CC2)cc1	-13	-2	-3	-2	0	.	.	.
COc1cccc(-n2c(SCC(=O)Nc3cc(C)on3)nc3c([nH]c4ccccc43)c2=O)c1	-8	0	-2	4	103*	26	103*	63*
SMILES	Mot1-301 SUMO	NTR1 agonist	GRIN3A LBD mod	H9c2 protect	AHR activator	AI-2 QS modul	AHR act cf	PXR counter
Cc1ccc2c(c1)c1c3n2CCN(C(=O)CCl)C3CCC1 (stereo not given)	2	0	2	-4	113*	2	98*	17*
CCOC=C1C(=O)N(C(C)=O)c2cc(OC)c(OC)cc21	.	.	-10	-2	.	.	.	.
Clc1ccc(-c2cc3ccccc3[nH]2)cc1	95	2	17*	-2	91*	29	43	8
Cc1[nH]c2ccccc2c1N=Nc1cccc(C(=O)O)c1	9	0	-4	3	24	23	.	.
Cc1nn(Cc2ccccc2Cl)c2sc(C(=O)Nc3nccs3)cc12	38	5	-12	29	102*	15	119*	99*
O=C(Nc1ccc(Br)cc1)c1cccc(N2C(=O)C3CCCCC3C2=O)c1 (stereo not given)	9	1	-5	-8	114*	1	19	18*
CC(Oc1cccc(Cl)c1)C(=O)N1CCCN(C)CC1 (stereo not given)	15	0	1	-6	0	14	.	.
Cc1cccc(C)c1NC(=S)NC(=O)c1cccc(Cl)c1	.	.	.	-7	.	.	.	.
O=[N+]([O-])c1ccc(Cl)c(S(=O)(=O)Nc2ccc3cn[nH]c3c2)c1	-5	3	-6	11	13	.	.	.
Cc1c(Cl)cccc1NS(=O)(=O)c1c(C(=O)N2CCOCC2)c(C)n(C)c1C	14	0	-1	-4	2	-5	.	.
C=CCn1c(O)c(N=NC(=O)CNC(=O)c2ccncc2)c2ccccc21	-6	0	-2	4	99*	20	70*	43*
O=C(CNC(=O)c1cc(Cl)cc([N+](=O)[O-])c1)NC1CC1	-14	-1	0	5	2	.	.	.
Cc1ccc(C)c(NC(=O)CN(C)C(=O)c2cc(C3CC3)nn2-c2ccccc2)c1	-26	2	0	1	8	.	.	.
CCOCCc1nnc(NC(=O)c2ccc(OC)c(OC)c2)s1	-6	3	0	-4	115*	8	81*	.
COc1ccc(C(=O)Cn2nnc(-c3ccccc3NC(=O)C3CC3)n2)cc1	-12	0	-2	-7	1	27	.	.
C/C(=N\NC(=S)Nc1ccc(F)cc1)c1ccc2c(c1)OCCO2	-7	2	-8	-5	137*	8	84*	14*
CCOC(=O)C1(Cc2ccc(OC)cc2)CCN(C(=O)c2cc3ccccc3[nH]2)CC1	127	7	-18	-8	105*	16	89*	40*
